SMILES strings stand for the structures. The panel holds about 79,000 compounds, 15% with a hit somewhere; the sample as a whole holds those more often. Values without a mark were called inactive. Activity calls are given as the source filed them. No stated cut-off is given here; in the data, active means growth inhibition above about 70%; inactive means the rest.

The nature of this experiment: NCI Yeast Anticancer Drug Screen. Data for the mec2-1 strain (AID 157). Conditions: S. cerevisiae mec2-1 strain, at 50.0 µM, hits give high values. How it is done: Growth inhibition of yeast strains with defined genetic alterations is measured as a screen for potential anti-cancer activity. Selected strains with alterations in DNA damage repair or cell cycle control were exposed to compounds and growth inhibition was measured relative to vehicle treated controls. The strain used in this assay is mec2-1
In the case of `CCC(C#N)(CC)c1ccccc1`, the growth inhibition is 13.4%.
Consider `COc1cc2c3cc1Oc1c(OC)c(OC)cc4c1C(Cc1ccc(O)c(c1)Oc1ccc(cc1)CC3N(C)CC2)N(C)CC4` (stereo not given), for which the growth inhibition is 0.55%.
Then `c1csc(-c2cc(-c3cc(-c4cccs4)[nH]n3)n[nH]2)c1`, with -11.2%; and `CC(=O)NCc1cc(C)c(C)cc1C`, with -20.1%; and `FC(F)(F)c1ccc2c(c1)N(CCCN1CCN(C3CC3)CC1)c1ccccc1S2`, with 99.3% (active).
For `COc1ccc(NC(=O)CCl)cc1` the value was 12.8%.
With `CCN(CC)C(=O)/C=C(/C)c1ccccc1`, the growth inhibition is -2.65%.
On to `O=C(O)c1ccc(S(=O)(=O)O)cc1`, for which the growth inhibition was 11.8%.
Then `Cc1cc(/C=C/c2ccc3cc(N(C)C)ccc3[n+]2C)c(C)n1-c1ccccc1`, with 87.2% (active); and `CCOC(=O)CNN`, with 9.3%.
For `O=C(NC1CCCCC1)OCc1c(COC(=O)NC2CCCCC2)c(-c2ccc(Cl)c(Cl)c2)n2c1CCC2` the value was 7.1%; for `CCCCCCCCCCC1CO1` (stereo not given), -4.15%.
As to `C#Cc1cccc(NC(=O)c2ccc(Cl)cc2Cl)c1`, the growth inhibition was -9.7%.
In the case of `CC(C)COC(=O)COC(=O)OCCOCCOC(=O)OCC(=O)OCC(C)C`, the growth inhibition is -8.7%.
Turning to `COc1cc2c3c(n(C)c(=O)c2cc1OC)-c1cc2c(cc1C3=O)OCO2`, the growth inhibition is -15.2%.
Then `COC(=O)CCCCC1=CCC2C(=O)C=C(O)C2C1` (stereo not given), with 13.1%; and `O=S(=O)(O)CC(O)CN1CCN(CCO)CC1` (stereo not given), with -35.8%.
For `CCOC(=O)C1OC1c1ccccc1` (stereo not given) the value was -6.45%; for `CCCCCCCCO`, 17.2%.
Regarding `O=C(O)c1cccc([N+](=O)[O-])c1O`, the growth inhibition is 1.35%.
Then `Cc1cc(C(O)(c2ccc(Nc3ccccc3)cc2)c2ccc(Nc3ccc(S(=O)(=O)O)cc3)cc2)ccc1N` (stereo not given), with -46%; and `C=CCc1cc(C(C)=O)cc(OC)c1O`, with -6.7%.
As for `CC(=Nc1ccccc1)C1=C(O)C(Cc2cccc(F)c2)NC1=O` (stereo not given), the growth inhibition is 4.35%.
Regarding `C#CC(C)(O)c1ccc(Cl)cc1` (stereo not given), the growth inhibition is -2.15%.
For `Nc1ncnc2c1nc(N)n2C1OC(CO)C(O)C1O` (stereo not given) the value was -17.9%; for `S=c1[nH]ccn1-c1ccccc1Cl`, -17.2%; for `c1ccc(/C(=N\N=C(/c2ccccc2)c2cccs2)c2cccs2)cc1`, -23.1%.
On to `CCCOC(=O)C(O)c1ccccc1` (stereo not given), for which the growth inhibition was -6.25%.
For the compound `Cc1cc2nc(CC(=O)c3cccc([N+](=O)[O-])c3)c(=O)[nH]c2cc1C`, the growth inhibition is 10.9%.
Turning to `CC1CCC(C(=O)O)N1` (stereo not given), the growth inhibition is 6.5%.
`CCOC(=O)C(O)C(O)C(=O)OCC` (stereo not given): the growth inhibition was -15.8%.
For `Sc1ccc(Nc2c3ccccc3nc3ccccc23)cc1` the value was 33.6%; for `COCCCC/C(=N\OCCN)c1ccc(C(F)(F)F)cc1`, 4.6%.
As for `N#Cc1ccc(OC(=O)Nc2ccc(Cl)c(Cl)c2)cc1`, the growth inhibition is -4.4%.
For `COc1ccc(Oc2c(I)cc(CC(NC(C)=O)C(=O)O)cc2I)cc1` (stereo not given) the value was 40.5%; for `CCC(C)(O)c1ccc(C)cc1` (stereo not given), 33%; for `C=CCNc1ccccc1`, 4.35%.
Then `O=c1cc(-c2ccccc2)[nH]c(=S)[nH]1`, with -11.9%; and `CCCC(=O)Nc1ccc2c(c1)CN1C(=O)c3ccccc3C1=N2`, with 1.8%.
Then `CCCCCCCCOC(=O)c1ccccn1`, with 0.3%.

The values above are taken from PubChem BioAssay (NCI).
